This is a sample that favours compounds with a hit; in the whole collection about 1.6% have one here.
S1P4 ag: human S1P4 receptor agonism. O95977. S1P4-expressing cell line, agonist reporter assay. activation, % at 4.98 µM. hit rate 0.35% among 220,000. AID 1509; in the data active = activation above about 11%;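 also: 0% = DMSO vehicle and 100% = reference agonist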
Target sequence (O95977 whole entry, looked up): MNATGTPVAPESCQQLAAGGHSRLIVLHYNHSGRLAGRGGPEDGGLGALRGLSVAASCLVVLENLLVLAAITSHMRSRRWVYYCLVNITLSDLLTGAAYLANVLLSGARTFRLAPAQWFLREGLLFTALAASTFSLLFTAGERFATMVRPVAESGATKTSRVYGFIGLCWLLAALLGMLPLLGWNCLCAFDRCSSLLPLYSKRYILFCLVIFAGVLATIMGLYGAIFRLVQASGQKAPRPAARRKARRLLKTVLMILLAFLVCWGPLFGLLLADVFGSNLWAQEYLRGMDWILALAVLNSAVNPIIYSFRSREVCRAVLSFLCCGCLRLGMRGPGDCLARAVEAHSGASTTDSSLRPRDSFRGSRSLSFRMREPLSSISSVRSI
Arbovirus anti: antivirals against arbovirus infection; arbovirus infection cell-based antiviral screen; inhibition, % at 10 µM; hit rate 0.37% among 200,000; in the data active = inhibition above about 30%
S1P3 antag: blocks the human S1P3 receptor; inhibition, % at 4.98 µM; hit rate 0.27% among 170,000; CHO S1P3 NFAT-BLA reporter, FRET fluorescence, antagonist mode; Q99500;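 active = inhibition above the plate cutoff, the mean inhibition of test wells on that plate plus 3 SD, cut at about 28% in these data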;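 also: cells challenged with S1P at its EC80 of 0.8 µM; blue over green emission ratio from cleaved BLA substrate after 4 h stimulation; 0% = S1P-stimulated wells and 100% = unstimulated DMSO-only wells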
Redox H2O2 prof: compounds producing H2O2 with reducing agent – biochemical, NIH compound library profiling, artefact control for MLSCN library redox annotation, primary screen; DTT-dependent redox cycling H2O2, phenol red/HRP absorbance; 100% = 100 µM peroxide control, 0% = buffer; activation, % at 10 µM; hit rate 0.03% among 200,000;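 active = activation of at least 50% relative to the plate's high and low controls in the primary single-dose screen; inactive = activation below 50%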;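 also: compound incubated with DTT at 0.8 mM final as the reducing agent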
S1P4 antagonist: human S1P4 receptor antagonism. AID 1510. hit rate 0.26% among 220,000. O95977. S1P4-expressing cells, antagonist mode, reporter read-out. inhibition, % at 4.98 µM; in the data active = inhibition above about 29%;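 also: 0% = wells stimulated with agonist and 100% = vehicle wells without agonist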
p97 ATPase inh: blocks human p97 ATPase activity | recombinant p97 ATPase, Kinase-Glo ATP luminescence, 3 h | AID 1481 | inhibition, % at 8 µM | P55072 | hit rate 0.42% among 220,000; in the data active = inhibition above about 15%;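 also: 0% = DMSO vehicle and 100% = wells lacking enzyme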
S1P4 ag conf: human S1P4 agonism, confirmation | activation, % at 4.98 µM | S1P4 agonist cell-based reporter assay | shares compounds with S1P4 ag | AID 1523 | hit rate 7% among 740; in the data active = activation above about 12%;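 also: 0% = vehicle and 100% = full reference agonist response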
S1P1 ag: human S1P1 agonism as S1P4 agonist counter-screen. shares compounds with S1P4 ag. hit rate 4% among 740. S1P1 agonist cell-based assay, activation. activation, % at 4.98 µM; in the data active = activation above about 21%;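 also: 0% = vehicle wells and 100% = reference agonist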
Starred values were filed as active, the others as inactive; . = no result given.

SMILES | S1P4 ag | Arbovirus anti | S1P3 antag | Redox H2O2 prof | S1P4 antagonist | p97 ATPase inh | S1P4 ag conf | S1P1 ag
O=C(O)c1ccc(N/N=C/c2ccc(-c3ccccc3Cl)o2)cc1 | 11.3* | . | -20.3 | . | -17.9 | 3.7 | 7.6 | 17.9
O=c1oc(-c2cccs2)nc2sc3c(c12)CCCCC3 | 0.8 | 25.0 | 0.7 | -1.1 | -11.1 | 2.9 | . | .
CCC(=O)NNc1nc2c(F)cccc2s1 | -1.2 | 0.5 | -5.5 | -0.5 | -11.2 | 1.3 | . | .
CCCOc1ccc(CN(CCC#N)C(=S)NC(=O)c2ccccc2)cc1 | 1.1 | -15.1 | 8.7 | -0.1 | -10.0 | 0.3 | . | .
Cc1cc(C)nc(SCc2nnc(SCC(=O)O)n2-c2ccccc2)n1 | 14.0* | 1.1 | 9.7 | -0.8 | -3.6 | 3.8 | -2.6 | -2.5
CCOc1cc(-c2nc(C)c(C(C)=O)n2O)ccc1OCC(=O)Nc1cccc(C)c1 | -0.2 | 12.7 | -17.6 | -0.7 | -1.2 | -0.9 | . | .
O=C(Nc1ccc2ccccc2c1)N1CCN(c2ncccc2C(F)(F)F)CC1 | 15.8* | -7.2 | 6.4 | 1.8 | -13.8 | -4.8 | -0.6 | 1.9
CCOC(=O)N1CCC(N2Cc3cccc(C(=O)Nc4ccc(CC)cc4)c3C2=O)CC1 | 11.7* | -5.9 | . | -1.7 | -9.4 | -8.2 | -2.7 | -3.4
NC(=O)N/N=C/c1c(Sc2nnnn2-c2ccccc2)nc2ccccn2c1=O | -0.7 | . | 1.2 | . | 11.3 | 7.7 | . | .
CCN(CC)C(=O)C(C(=O)c1cccc([N+](=O)[O-])c1)n1cc(Cl)ccc1=O (stereo unspecified) | 0.1 | -4.4 | -9.5 | -0.1 | -1.0 | -0.8 | . | .
Cc1nc(SCC(=O)NC2CCCC2)[nH]c(=O)c1Cc1ccccc1 | 50.8* | 3.5 | . | 0.2 | -4.5 | 0.5 | -1.7 | -6.0
Cc1cc(C(=O)N/N=C/c2cc([N+](=O)[O-])ccc2O)c2ccccc2n1 | 22.2* | -24.1 | -7.2 | -0.8 | -10.4 | -1.6 | -1.7 | -1.3
CCOC(=O)CN1C(=O)C(C)(C)Oc2ccc(C(=O)NC(C)(C)CC)cc21 | 27.9* | -6.8 | -10.5 | 1.8 | -12.5 | -7.0 | -1.6 | 3.3
O=C(NC1CCCC1)c1cccc(Oc2ccccc2)c1 | 1.3 | 0.0 | 4.9 | -0.6 | 6.8 | 0.6 | . | .
Cc1nn(C2CCS(=O)(=O)C2)c(C)c1C=O (stereo unspecified) | 0.7 | 0.6 | -15.5 | -0.9 | -5.1 | -0.1 | . | .
CC1CCN(C(=O)C2CCN(C(=O)c3cc4sccc4n3Cc3ccc(F)cc3)CC2)CC1 | 1.1 | -2.1 | 7.4 | -0.1 | -11.3 | -5.5 | . | .
CC(=O)c1cc2c(cc1NC(=O)CN1CCCCC1C)OCO2 (stereo unspecified) | 1.2 | -3.5 | . | 0.3 | 3.0 | -4.2 | . | .
COC(=O)c1ccccc1NC(=O)c1ccc(COc2cc(C)cc(C)c2)o1 | 1.3 | 21.7 | . | -3.4 | -5.3 | -3.0 | . | .
O=C(COC(=O)CCSc1ccccc1)Nc1cc(F)ccc1F | 0.1 | 4.7 | -8.3 | -1.8 | -8.2 | 2.8 | . | .
Cc1cc(-c2nn(-c3ccccc3F)cc2CNCCc2cnc[nH]2)c(C)s1 | 1.0 | 1.3 | 4.9 | 0.8 | -2.3 | 0.6 | . | .
OCCOCCNc1ncnc2c1cnn2-c1ccc(Cl)cc1 | 67.8* | -1.9 | . | -0.3 | 10.1 | 6.6 | 0.2 | 7.8
O=C(COC(=O)CCSc1ccccc1)Nc1ccc(F)cc1Cl | 31.0* | -6.8 | -8.0 | 0.6 | -13.4 | -2.0 | -2.4 | -0.7
Cc1[nH]c2c(ccc3cccnc32)c1C | 0.4 | . | -3.5 | . | -6.9 | 8.2 | . | .
NC(=S)c1cc2ccc(O)cc2oc1=O | 67.0* | -8.0 | . | -1.6 | -40.4 | -1.9 | 16.5* | 20.0
COc1ccc(C2c3cc(OC)c(OC)cc3CCN2C2CC(=O)N(c3ccccc3)C2=O)cc1OC (stereo unspecified) | 18.1* | -2.8 | . | 0.3 | -2.5 | -7.4 | 0.0 | -3.1
O=C(O/N=C1\CCS(=O)(=O)c2sccc21)c1c(F)cccc1F | 33.0* | 4.7 | -24.0 | -0.3 | -10.5 | 4.6 | -1.2 | -3.8
O=S1(=O)C=C(Sc2nnc(-c3ccccc3)o2)c2ccccc21 | -0.7 | -46.7 | 14.3 | -0.8 | 13.6 | 10.1 | . | .
CCOC(=O)c1cc(C)n(Cc2ccc(OCC)c(OC)c2)c1C | -0.2 | 0.1 | . | 0.1 | -15.7 | -2.5 | . | .
CC(C)CN(CC(C)C)CC(O)COc1ccccc1Br (stereo unspecified) | 1.7 | -5.0 | 8.4 | -0.1 | -18.8 | 4.1 | . | .
